Results from PubChem BioAssay AID1006 (Sanford-Burnham Center for Chemical Genomics, 2008).
In all, about 200,000 compounds went through this assay and about 3,000 (1.5%) were called active.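 How the source made its calls: active means inhibition above about 50% when tested at 10 µM (limit read from the data); inactive means the rest.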 The sample as a whole holds a higher share of actives than the screen did.

Each compound was assayed against Luciferin 4-monooxygenase (Photinus pyralis) (UniProt P08659) (assay: firefly luciferase enzyme inhibitors, primary screen, artefact control for luciferase-based inhibitor screens, biochemical, luminescence, ATPLite (AID 1006)). Conditions: 10 min, at 10 µM, hits give high values.
Chain of Luciferin 4-monooxygenase (Photinus pyralis) (P08659 whole entry, looked up): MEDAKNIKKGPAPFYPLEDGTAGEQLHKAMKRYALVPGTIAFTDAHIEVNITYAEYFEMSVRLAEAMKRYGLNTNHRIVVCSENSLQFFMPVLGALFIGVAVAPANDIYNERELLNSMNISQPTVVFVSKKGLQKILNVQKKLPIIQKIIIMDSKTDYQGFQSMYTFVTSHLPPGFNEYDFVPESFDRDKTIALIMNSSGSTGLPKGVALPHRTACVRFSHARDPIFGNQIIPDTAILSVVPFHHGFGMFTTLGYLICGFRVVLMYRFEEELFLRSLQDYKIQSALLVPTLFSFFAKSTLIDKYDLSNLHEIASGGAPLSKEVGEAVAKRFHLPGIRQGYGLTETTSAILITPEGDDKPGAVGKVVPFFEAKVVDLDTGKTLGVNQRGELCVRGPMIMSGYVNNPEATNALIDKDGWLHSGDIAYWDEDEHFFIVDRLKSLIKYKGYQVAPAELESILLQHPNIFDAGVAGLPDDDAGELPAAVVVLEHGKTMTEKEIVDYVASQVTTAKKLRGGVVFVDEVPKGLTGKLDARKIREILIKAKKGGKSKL

inhibition, inactive:
Cc1cc(Br)ccc1SCC(=O)OCC(=O)NCc1ccc2c(c1)OCO2 -0.9%
CCc1ccccc1N1C(=O)C2C3CC(=O)C(c4ccccc43)C2C1=O (stereo not given) -5.1%
O=C(CSc1nc2ccccc2[nH]1)c1cccs1 5.4%
O=C(c1cc(Cl)cc(Cl)c1)N1CCC(=O)N(C(COCc2ccccc2)Cc2ccccc2)CC1 (stereo not given) -9.5%
Cc1cc(C)c2nc(NC(=O)c3ccc4c(c3)OCO4)sc2c1 -1.6%
COc1ccc(NS(=O)(=O)c2cc(NC(=O)/C=C/c3cc(OC)c(OC)c(OC)c3)ccc2N2CCCCC2)cc1 -5%
CCCCOC(=O)c1[nH]c(C)c(C(=O)OC)c1C 15.4%
COc1ccc(F)c(-c2nc(CN3CCC(c4ccccc4)CC3)c(C)o2)c1 0.5%
Cn1c(=O)c(Sc2ccc(Cl)cc2)c(O)c2ccccc21 -5.7%
CCOc1ncccc1C(=O)OCc1cn2cc(Cl)ccc2n1 -4.4%
CCO[C@H]1OC(C(=O)Nc2ccccc2)=C[C@@H](C2CC2)[C@@H]1CCCO -0.3%
COc1cc(NC(=O)COc2ccccc2Cl)ccc1NC(=O)C(C)C -2.5%
CCOc1ccc(C(=O)Nc2nccs2)cc1[N+](=O)[O-] -1.5%
O=C(Nc1cccc(Cl)c1N1CCOCC1)c1ccc2c(c1)OCCO2 -0.6%
O=C(CN1CCC(O)(c2ccccc2)CC1)Nc1ccc2c(c1)OCCO2 -7.8%
O=C1CC(c2c(F)cccc2Cl)C(n2cncn2)C(O)=C1C1NCCc2ccccc21 (stereo not given) -4.6%
CCOC(=O)C1=C(N)N(c2ccc(C)cc2)C2=C(C(=O)CCC2)C1c1cccs1 (stereo not given) -3.4%
COc1cc(/C=N/NC(=O)c2ccccc2)ccc1OS(=O)(=O)c1ccccc1 -2.6%
COc1ccc(Cn2c(-c3ccc(Cl)cc3)c[n+]3ccccc23)cc1 7.2%
Cc1cccc(C(=O)N2CCCN(C(=O)c3cccc(C)c3)CC2)c1 -3%
CCOC(=O)c1sc(NC(=O)CSc2n[nH]c(CC)n2)nc1C -4.3%
COc1ccc(NC(=S)N2CCCC(CO)C2)c(OC)c1 (stereo not given) -2.4%
CC(C)(C)c1nnc(N/N=C/c2ccc(O)cc2)n(N)c1=O 17.8%
c1ccc(-c2cn3cccnc3n2)cc1 2.6%
Cc1cc(C)nc(/N=C2\NC(=O)CC(C(=O)O)N2c2ccc(Cl)cc2Cl)n1 (stereo not given) -5.6%
NC(=O)C1CCN(C(=O)COc2cccc3cccnc23)CC1 -10%
COc1ccc(C(=O)NNC(=O)c2cc(C)[nH]n2)cc1 -3.5%
C[C@@H]1NC(=O)c2cc([N+](=O)[O-])cc(F)c2NCCC[C@@H](C(N)=O)NC(=O)[C@H](CC(N)=O)NC1=O -4.9%
C/C(N)=C(/C#N)C(=O)COC(=O)c1cc(-c2ccc(C)cc2)nc2ccccc12 12.9%
O=C(Nc1ccnc(-c2ccncc2)n1)c1cccs1 -0.6%
O=C(Cn1c(N2CCN(C/C=C/c3ccccc3)CC2)nc2ccccc21)c1ccccc1 -2.2%
COc1ccc(-c2noc(-c3cccc(OC)c3OC)n2)cc1OC 48.7%
COc1ccc(-c2noc(-c3ccc(C)cc3)n2)cc1 44.5%
Cc1ccc(N2C(=O)C(CC(=O)Nc3cccc(F)c3)N(CCc3ccncc3)C2=O)cc1 (stereo not given) -0.5%
CCOc1cccc(-n2nnnc2-c2ccc(OC)cc2)c1 -0.7%
N#CC1(C#N)C(C(=O)C23CC4CC(CC(C4)C2)C3)C12CCOCC2 (stereo not given) -9.2%
CC(=O)Nc1ccn(Cc2c(F)cccc2Cl)n1 -2.9%
C/C(=N/NC(=O)CSc1ccccn1)c1ccc([N+](=O)[O-])cc1 -6.6%
CCOc1ncccc1C(=O)N(CC)CC(=O)Nc1ccc(NC(C)=O)cc1 -8.7%
CCc1ccccc1NC(=O)CN(c1ccc(OC)cc1OC)S(=O)(=O)c1ccccc1[N+](=O)[O-] -10.9%
COc1ccc(/C=C/C(=O)Nc2cccnc2)cc1OC 13%
CN(C)c1ccc(C(CNC(=O)c2ccc(F)cc2)c2c[nH]c3ccccc23)cc1 (stereo not given) -0.6%
COc1ccc(C2COC(=O)C2=N)c(NC(=O)c2ccccc2)c1 (stereo not given) -6.7%
N/C(=N\OC(=O)CCc1ccccc1)c1cccnc1 14.6%
O=C(O)c1ccc(/C=N/NC(=O)c2ccc(Br)cc2)cc1 15.3%
CC(C)N(Cc1nc(-c2ccc3c(c2)OCO3)no1)CC1CCC(=O)N1 (stereo not given) -8.8%
C/C(=N\Nc1ncc(Cl)cc1Cl)c1ccc(S(=O)(=O)NCc2ccco2)cc1 2%
CC(=O)c1sc(N/N=C\c2ccc(C)cc2)nc1C -5.2%
CN(C(=O)COc1ccccc1)c1nnc(-c2ccncc2)s1 -2.1%
O=C(CC1CCCCC1)NCc1ccc(F)cc1 -3.7%
COc1cc(/C=N/NC(=O)CCc2n[nH]c(=O)[nH]c2=O)ccc1O -6.6%

inhibition, active:
CCCOc1ccc(C(=O)NCCc2ccccc2)cc1 70.6%
Cc1cccc(-c2noc(-c3ccc(F)cc3)n2)c1 59.9%
O=c1c2ccccc2nc(N/N=C/c2ccccc2)n1O 90.5%
CCN(CC)S(=O)(=O)c1cc(C(=O)Nc2ccccn2)ccc1C 58%
COCc1nnc(NC(=O)c2ccc3c(c2)OCO3)s1 58.9%
O=C(Nc1cccnc1)c1noc2c1CCCCC2 57.5%
COc1cccc(/C=C/C(=O)Nc2ccc3c(c2)OCCO3)c1 86.5%
O=c1c2c(nc3cc(-c4cccc(Cl)c4)[nH]n13)CCCC2 74.9%
Cc1cc(C(=O)COC(=O)C2CC2)c(C)n1-c1ccc(F)cc1 95%
O=C(Nc1ccc2c(c1)CCC2)c1ccc(Br)s1 57.1%
COc1cc(/C=N/Nc2nn3cnnc3c3ccccc23)cc(OC)c1OC 84.1%
CCN1C(=O)/C(=C2\SC(N3CCCCC3)=NC2=O)c2ccccc21 50.9%
Oc1ccc(N=Cc2sc3ccccc3c2Cl)cc1 65.5%
CC(C)c1ccc(-c2nn[nH]n2)cc1 56.6%
